HT1080 IDH1KD tx = HT-1080 IDH1 knockdown cell toxicity (counter line); HT-1080 IDH1 knockdown viability, ATP luminescence, 48 h; Potency, µM (titrated, usually from 46.1 µM), actives largely listed as cytotoxic; 360,000 tested, 2% active; AID 686971
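IDH1KD HT-1080 cells, 750/well, RPMI + 5% FBS; compound pinned after 2 h settling; 48 h, 37 °C; CellTiter-Glo luminescence; % activity normalised to DMSO and no-cell wells; curves fitted, classed by r2 and efficacy.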
MCF10A rerep = DNA re-replication induction in MCF 10a cells; 350,000 tested, 2.9% active; AID 624296; MCF 10A DNA re-replication, Hoechst nuclear intensity, 48 h; Potency, µM (top dose mostly 46.1 µM), usual class: activators; note: nearly all actives have a fitted effect of over 50% in size
SW480 rerep = inducers of DNA re-replication in SW480 colon cancer cells; SW480 DNA re-replication, Hoechst DNA content imaging, 48 h; Potency, µM (titrated, usually from 46.1 µM), hits mostly activators; 340,000 tested, 1.8% active; note: nearly all actives have a fitted effect of over 55% in size
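First, 250 cells per well were seeded. Next, compound or vehicle (23 nL) was pinned in, plates sat 48 hr at 37 C. Finally Hoechst was added for 40 min before fluorescence scanning.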
KB-V1 MDR tox = KB-V1 MDR subline cytotoxicity | KB-V1 MDR cells viability, CellTiter-Glo, 72 h | Potency, µM (highest dose often 46.1 µM), usual class: cytotoxic | 400,000 tested, 3.4% active; note: nearly all actives have a fitted effect of over 60% in size
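In this primary screen, KB-V1 cells overexpressing P-gp are incubated with library compounds (lowest to highest concentration) for 72 h at 37 degrees C before a luminescent ATP viability read.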
KB-3-1 cytotox = kills parental KB-3-1 adenocarcinoma cells; 400,000 tested, 1.4% active; Potency, µM (doses to about 46.1 µM), actives largely listed as cytotoxic; KB-3-1 viability, CellTiter-Glo ATP luminescence, 72 h; note: nearly all actives have a fitted effect of over 60% in size
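72 h, 37 °C compound treatment of KB-3-1 parental cells; CellTiter-Glo added, 10 min, luminescence read. Data corrected against DMSO-only plates and normalized before curve fitting.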
HT1080NT lethal = kills 2HG-producing HT-1080-NT fibrosarcoma cells. HT-1080-NT fibrosarcoma viability, CellTiter-Glo ATP luminescence, 48 h. Potency, µM (top dose mostly 46.1 µM), hits mostly cytotoxic. 360,000 tested, 1.6% active;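 note: NT is the 2HG producing partner of a matched IDH1 knockdown line; nearly all actives have a fitted effect of over 55% in size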
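A 48-hour cytotoxicity screen used HT-1080-NT cells plated 2 hours before compound delivery. ATP-based CellTiter-Glo luminescence measured viability, normalized to DMSO and no-cell controls.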
Hits are given with their value; n = inactive; u = inconclusive; x = not tested or not shown; ! = not active in a repeat; [ ] = remark or other dose. Hits are enriched below; roughly 8% of the tested compounds scored in any of these assays. Calls come from the whole dose curve; as a rule, active = well fitted curve in the direction sought with a large enough effect; inconclusive = small, poorly fitted or top-dose-only effect, or another doubt; inactive = no such curve, though single readings can be large; an effect the other way counts as inactive or inconclusive.

SMILES	HT1080 IDH1KD tx	MCF10A rerep	SW480 rerep	KB-V1 MDR tox	KB-3-1 cytotox	HT1080NT lethal
Cc1ccc(S(=O)(=O)N2CCN(S(=O)(=O)c3ccc(C)cc3)C2c2ccccc2)cc1	n	n	n	n	n	n
COc1ccc(CCNC(=O)CCCn2c(=O)c3ccccc3n(Cc3ccccc3)c2=O)cc1OC	x	x	x	n	n	x
N#CC(C(=O)NCCc1ccccc1)c1nc2ccccc2nc1N1CCOCC1 (stereo unspecified)	n	n	n	u	n	n
O=Cc1cc(Cl)ccc1OCCN1CCC(Cc2ccccc2)CC1	u	u	n	n	u	21µM
COc1ccc(-n2c(SCC(=O)Nc3cc(C)on3)nc3c(c2=O)SCC3)cc1	n	n	n	n	n	n
Cc1cc(C)nc(NC(=O)c2cccs2)n1	n	n	n	n	n	n
Cc1ccc(S(=O)(=O)N(CC(=O)N=Nc2c(O)[nH]c3ccccc23)c2cccc(C)c2)cc1	13µM	u	u	20.6µM	20.6µM	u
Cc1ccc(S(=O)(=O)N2CCCN(S(=O)(=O)c3ccc(C(F)(F)F)cc3)CC2)cc1	u	7.3µM	n	u	n	n
CCOc1ccc(NC(=O)CN(C)C(=O)c2ccc(COc3ccccc3)cc2)cc1OCC	n	n	n	9.2µM	n	n
Cc1ccc(CN2C(=O)C(Cc3ccccc3)Nc3ncnc(N4CCCCC4)c32)cc1 (stereo unspecified)	n	u	n	n	n	n
CCc1ccc(NC(=O)c2cc3ccccn3n2)cc1	x	x	x	u	15µM	x
COC(=O)N/N=C(\C)c1ccc(OC(F)F)cc1	n	n	n	u	n	n
CCN(CC)C(c1ccc(F)cc1)c1nnnn1CC1CCCO1 (stereo unspecified)	n	n	n[9.22 µM]	n	n	n
CCCCNCc1cc(Br)c(OCc2cccs2)c(OC)c1	21µM	n	n	u	u	u
Nc1nc2n[nH]nc2c(=O)[nH]1	0.116µM	u	u	u	1.46µM!	u
Fc1ccc(-c2csc3ncnc(N4CCc5ccccc5C4)c23)cc1	n	10µM	n	u	n	n
N#Cc1ccc(-c2ccco2)nc1SCC(=O)c1ccc(Cl)cc1	n	7.9µM	n	n	n	n
O=C(CSc1ccc(-c2ccco2)nn1)Nc1ccc(F)cc1	n	n	n	10µM	n	n
C=CCC(CC)C(=O)NC(=O)N1CCCc2ccccc21 (stereo unspecified)	n	n	n	n	n	n
COc1ccc(CNCCC(c2ccccc2)c2ccc(OC(C)C)cc2)cc1OC (stereo unspecified)	18.4µM	u	u	u	u	20.6µM
O=P(COc1ccccc1)(c1ccccc1)c1ccccc1	n	n	n	14.6µM	n	n
Cc1cccc(C)c1NC(=O)CN(C)C(=O)c1cccc(S(=O)(=O)N2CCN(c3ccccc3)CC2)c1	n	n	n	n	n	n
COc1cccc(C(=O)NCc2ccc3[nH]c(C)cc3c2)c1	n	u	n	n	n	n
Cc1ccccc1Cn1ccc(NC(=O)c2nn(C)cc2[N+](=O)[O-])n1	n	6.51µM	10.3µM	u	n	u
Cc1ccc(OCc2cc(C(=O)N(C)CCc3nc4ccccc4[nH]3)no2)cc1C	n	21µM	u	n	n	u
SMILES	HT1080 IDH1KD tx	MCF10A rerep	SW480 rerep	KB-V1 MDR tox	KB-3-1 cytotox	HT1080NT lethal
O=C(c1cccn2c(=O)c3ccccc3nc12)N1CCN(c2ccccn2)CC1	n	n	n	9.2µM	n	n
CCNc1nc(NC(C)C)nc(Nn2cnnc2)n1	n	n	n	n	n	n
CC(=O)c1sc(-c2ccc(Cl)cc2)nc1C	n	n	n	u	n	n
COc1ccc(-c2cn(-c3ccc(Cl)cc3)c3[n+]2CCCCC3)cc1	n	u	n	n	9.2µM	n
CCOc1ccc(NC(=O)Nc2cccc(C)n2)cc1	n	n	n	n	n	n
O=C(COc1ccccc1[N+](=O)[O-])N(Cc1ccco1)C1CCS(=O)(=O)C1 (stereo unspecified)	n	n	u	n	n	n
O=[N+]([O-])c1ccc(CSc2nnc(SCc3ccccc3)s2)cc1	n	6.5µM	n	n	n	n
CC(C)C[C@@H](CN1CCCC1CN1C(=S)NC[C@@H]1Cc1ccccc1)N1C[C@H](Cc2ccc(O)cc2)N(CCc2ccccc2)C1=S (stereo partly specified)	n	x	x	u	u	u
CCC(C)C(NC(=O)C1CCC(C)CC1)C(=O)Nc1cc(OC)ccc1OC (stereo unspecified)	u	n	n	2.6µM	n	n
CC1CCCC(NC(=O)COC(=O)c2ccc3c(c2)OCCO3)C1C (stereo unspecified)	n	n	n	u	n	n
S=c1[nH]nc(-c2ccc(Cl)cc2)n1/N=C/c1cccs1	u	n	9.2µM	n	n	n
COC(=O)CN1C(=O)[C@H]2[C@@H](c3ccc(C)o3)N3C(=O)CN(Cc4ccc(-c5ccccc5)cc4)C(=O)[C@@]3(C)[C@H]2C1=O	n	n	n	n	n	n
O=C(NN1C(=O)c2cc(Br)ccc2NC1c1cc(Br)cc(Br)c1O)c1ccncc1 (stereo unspecified)	u	u	u	n	n	n
O=C(CCn1c(=O)oc2ccccc21)N1CCN(c2ccccc2F)CC1	n	n	n	23.1µM	n	n
CCOc1cc(/C=C2\C(=O)ON=C2c2ccccc2)ccc1OC	n	u	u	u	n	n
Cc1ccc(S(=O)(=O)N/N=C/c2cn(C)nc2C)cc1	n	n	n	n	n	n
CCOc1cc(N2CCOCC2)c(OCC)cc1NC(=O)COc1ncnc2ccccc12	n	n	n	16.4µM	n	n
CC(C)Cc1ccc(C(C)/C=C2/CCC(CN3CCCCC3)C2=O)cc1 (stereo unspecified)	u	14.6µM	u	u	u	u
CNC(=O)CN1C(=O)c2cccc3cccc1c23	n	n	n	n	n	n
CC(C)C(c1nnnn1C1CCCCC1)N1CCc2ccccc21 (stereo unspecified)	n	u	u	n	n	n
O=C(C1CC(=O)N(C2CCCC2)C1)N1CCN(c2ccccc2F)CC1 (stereo unspecified)	n	n	n	n	n	n

Screens as filed in PubChem BioAssay.
